Assay results: PubChem BioAssay (NCATS)
Results filed as inconclusive are left out. Where a call stands in place of a potency, no number is given. The source made the active and inactive calls. Calls follow the shape of the dose curve; as a rule, active = well fitted inhibition curve with a large enough effect; inconclusive = small, poorly fitted or top-dose-only effect; inactive = flat fitted curve, though single readings scatter. Where a SMILES comes first, the peptide text is derived from it. Bridges are numbered along the chain shown (N, C = ends). [ ]: non-standard residue; d: D form. Orn = NCCC[C@H](N)C(=O)O; Mpa = O=C(O)CCS
Potency is read from the fitted curve at half-maximal effect.

Assay: P-glycoprotein substrates identified in KB-8-5-11 adenocarcinoma cell line, qHTS therapeutic library screen (AID 1346987); also: nearly all actives have a fitted effect of over 65% in size
Conditions: KB-8-5-11 (P-gp overexpressing) viability, CellTiter-Glo, 72 h; series mostly up to 44.5 µM
In short: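 Luminescence from CellTiter-Glo, read 5 min after addition, quantified survival of KB-8-5-11 (P-gp-overexpressing) cells exposed to compounds for 72 h. AC50 was derived from concentration-response curves.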
For `Cn1ccc(NC(=O)c2cc(Oc3ccc(C(=O)N4CCC4)c(F)c3)c3c(c2)OC(C)(C)C3)n1`, the Potency was “inactive”.
With `C[C@H]1C[C@H]2[C@@H]3CCC4=CC(=O)C=C[C@]4(C)[C@@]3(F)[C@@H](O)C[C@]2(C)[C@@]1(O)C(=O)CCl` the Potency was “inactive”.
With `C=CC1(C)CC(O)C(C(=C)C(=O)OC)C(O)C1C(=C)CO` (stereo not given) the Potency was “inactive”.
In the case of `Cc1ccc(-c2ncccn2)c(C(=O)N2C[C@H](COc3ccc(F)cn3)CC[C@H]2C)c1`, the Potency is reported as “inactive”.
With `CC1(NC(=O)c2ccc(C#Cc3cccc(F)c3)cn2)COC1` the Potency was “inactive”.
In the case of `CS(=O)(=O)Nc1cc2occ(NC=O)c(=O)c2cc1Oc1ccccc1`, the Potency is reported as “inactive”.
For `CC(C)n1cnc2c(-c3cnc(N)nc3)nc(N3CCOCC3)nc21`, the Potency was 0.709 µM (active).
In the case of `Cc1ccccc1CN1CCn2c1nc1c(c2=O)CN(Cc2ccccc2)CC1`, the Potency is reported as “inactive”.
For `CC(=O)OC(C)(C)/C=C/C(=O)C(C)(O)C1C(O)CC2(C)C3CC=C(C(C)(C)C(=O)O)C(CC(=O)O)C3(C)C(=O)CC12C` (stereo not given), the Potency was “inactive”.
With `COc1cc(CCO)ccc1O[C@@H]1O[C@H](CO)[C@@H](O)[C@H](O)[C@H]1O` the Potency was “inactive”.
With `CC(=O)Nc1cccc(-c2csc(Nc3cc(C)ccn3)n2)c1` the Potency was “inactive”.
For `O=S(=O)(NCc1cccc2ccccc12)c1cc(Cl)c(Oc2cccc(N3CCNCC3)c2)s1`, the Potency was 16.4 µM (active).
In the case of `CCn1c(=O)c(-c2ccc(Cl)cc2Cl)cc2cnc(Nc3ccc(N4CCNCC4)c(F)c3)nc21`, the Potency is reported as 20.6 µM (active).
For `CCCC1(CCC)CCC2(CCN(CCCN(CC)CC)C2)CC1`, the Potency was 2.31 µM (active).
In the case of `COc1ccc(-c2csc(NC(=O)[C@H]3CCCCN3S(=O)(=O)c3ccc(C)cc3)n2)cc1`, the Potency is reported as “inactive”.
With `O=C(COc1ccc(C(=O)c2ccccc2)cc1)NC1CCN(Cc2ccccc2)CC1` the Potency was “inactive”.
With `COc1ccc2c(c1O[C@H]1CCNC1)CCC2` the Potency was “inactive”.
For `O=C(Nc1ccc(Cl)cc1)Nc1cccc(-c2cccc(N3CCCC3)n2)c1`, the Potency was 20.6 µM (active).
For `CC(C)CCNC(=O)[C@H](CC(C)C)NC(=O)[C@H]1O[C@@H]1C(=O)O`, the Potency was “inactive”.
In the case of `Cn1ncc(Cl)c1-c1cc(C(=O)NC(CN)Cc2ccc(F)c(F)c2)oc1Cl` (stereo not given), the Potency is reported as 14.6 µM (active).
With `COc1ccc(NC(=O)c2ccc(-c3ccc(C(=N)N)cc3C)cc2)cc1N1CCN(C)CC1` the Potency was “inactive”.
With `CCCn1ncc(CN2CCCC(C(=O)c3cccc(OC(C)C)c3)C2)c1C` (stereo not given) the Potency was “inactive”.
For `CC(C)C[C@@H]1NC(=O)[C@@H](Cc2ccccc2)NC(=O)C(CCCCCC(=O)C2CO2)NC(=O)[C@@H]2CCCCN2C1=O` (stereo not given in full), the Potency was 3.99 µM (active).
In the case of `C=C(C)C(=O)OC1CC2(C)OC(=CC2=O)C(=C)CC2OC(=O)C(=C)C12` (stereo not given), the Potency is reported as 10.1 µM (active).
With `Fc1ccc(-c2cncc(CN3CCN(c4cccc5c4OCCO5)CC3)c2)cc1` the Potency was “inactive”.
For `CC(=O)O[C@@H]1[C@@H](O)[C@H](O[C@@H]2[C@@H](O)[C@@H](O)[C@H](O[C@H]3[C@H](O[C@H]4[C@H](O[C@H]5CC[C@@]6(C)C(CC[C@]7(C)C6CC=C6[C@@H]8CC(C)(C)CC[C@]8(C(=O)O)CC[C@]67C)[C@]5(C)CO)O[C@H](CO)[C@@H](O)[C@@H]4O)OC[C@@H](O)[C@@H]3O)O[C@H]2C)OC[C@H]1O` (stereo not given in full), the activity change, negative = cytotoxicity was 7.23% [at 9.29 µM] (inactive).
For `CC1CC(=O)C2=C(C1)C1OC1C1(O)C2C(=O)c2cccc(O)c2C1O` (stereo not given), the Potency was “inactive”.
With `COc1c(CCC(=O)O)cccc1O[C@@H]1O[C@H](CO)[C@@H](O)[C@H](O)[C@H]1O` the Potency was “inactive”.
In the case of `CNCCN1CCC(c2cc(CN(C)C(=O)c3cccc(Oc4ccccc4)c3)ccn2)CC1`, the Potency is reported as “inactive”.
In the case of `C=C1/C(=C/C=C2\CCC[C@]3(C)[C@@H]([C@H](C)CC[C@@H](O)C(C)(C)O)CC[C@@H]23)C[C@@H](O)C[C@@H]1O`, the Potency is reported as “inactive”.
In the case of `C=CC(=O)N1CCC[C@@H](n2nc(-c3cccc(C(=O)Nc4ccc(C(C)C)c(C)c4)c3)c3c(N)ncnc32)C1`, the Potency is reported as “inactive”.
With `CCOc1ccc(C[C@H]2NC(=O)CCSSC[C@@H](C(=O)N3CCC[C@H]3C(=O)N[C@@H](CCCN)C(=O)NCC(N)=O)NC(=O)[C@H](CC(N)=O)NC(=O)[C@H]([C@@H](C)O)NC(=O)[C@H]([C@@H](C)CC)NC2=O)cc1` ([Mpa][dY](Et)ITNCP[Orn]G-NH2; disulfide 1-6) the Potency was “inactive”.
With `CC#CCC(C)[C@H](O)/C=C/[C@@H]1[C@H]2c3cccc(CCCC(=O)O)c3O[C@H]2C[C@H]1O` (stereo not given in full) the Potency was “inactive”.
For `NC(=O)C[C@@H](N)C(=O)O`, the Potency was “inactive”.
For `C[C@]12CC[C@@H]3c4ccc(O)c(O)c4CC[C@H]3[C@@H]1CCC2=O`, the Potency was “inactive”.
For `CC(=O)O[C@@H]1[C@@H](OC(C)=O)[C@H](C)O[C@@H](O[C@H]2[C@@H]3C=CO[C@@H](O[C@@H]4O[C@H](CO)[C@@H](O)[C@H](O)[C@H]4O)[C@@H]3[C@@]3(CO)O[C@@H]23)[C@@H]1OC(=O)/C=C/c1ccccc1`, the Potency was “inactive”.
In the case of `C=C[C@@]1(C)CCC2C(=CCC3[C@]2(C)CCC[C@@]3(C)C(=O)O)C1` (stereo not given in full), the Potency is reported as “inactive”.
For `CCCCNc1ncc2c(-c3ccc(S(=O)(=O)N4CCOCC4)cc3)nn(C3CCC(O)CC3)c2n1` (stereo not given), the Potency was 7.31 µM (active).
For `CCC(C)CC(=O)OC1C(=O)C(CO)=CC(O)C1C(C)C` (stereo not given), the Potency was 7.31 µM (active).
In the case of `C=C[C@]1(C)C[C@@H](OC(=O)CO)[C@]2(C)[C@H](C)CC[C@]3(CCC(=O)[C@H]32)[C@@H](C)[C@@H]1O`, the Potency is reported as “inactive”.
